Active and inactive are the calls of the source. Calls come from the whole dose curve; as a rule, active = well fitted activation curve with a large enough effect; inconclusive = small, poorly fitted or top-dose-only effect; inactive = no such curve, though single readings can be large or run the other way.
Experiment: Confirmatory qHTS for Identification of Small Molecule Activators of Huntingtin-Antisense Promoter Activity
Conditions: HEK293 HTT-AS promoter firefly luciferase reporter, 24 h; series mostly up to 57.5 µM
Outline: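 HEK293 luciferase reporter cells, 2,500/well, cultured 24 h, then exposed to compounds at up to 57.5 uM final for 24 h at 37C. Firefly luciferase luminescence read; normalized to vehicle (0%) and zero RLU (-100%).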
Potency is the fitted concentration of half-maximal effect.

Potency, active:
CN(C)Cc1c(C(=O)NCCOc2ccc(C(=O)NO)cc2)oc2ccccc12 7.57 µM, COc1cccc(-c2cn3c(n2)sc2cc(C(=O)NCc4cccs4)ccc23)c1 8.49 µM

Potency, inactive:
Cc1ccc(Nc2cc(C)nc(-n3nc(C)cc3C)n2)cc1, CC(=O)c1cccc(NS(=O)(=O)c2cccc(S(=O)(=O)c3ccc(Br)cc3)c2)c1, COc1ccc(-c2noc(N3CCN(c4cccc(Cl)c4)CC3)n2)cc1OC, O=C(Nc1cccc(Cl)c1)C1CCCN(c2nn3cc(-c4ccc(F)cc4)nc3s2)C1 (centres undefined), Cc1cccc(CN2C(=O)N(c3ccc(C(C)C)cc3)S(=O)(=O)c3ccccc32)c1, COc1ccc(-c2onc(C)c2C)cc1S(=O)(=O)N1CCc2ccccc21, COc1ccc(-c2noc(CSc3nc4ccccc4[nH]3)n2)cc1OC, Cc1ccc(CN2CCSc3ccc(C(=O)NCC(C)c4ccccc4)cc32)cc1 (centres undefined), CCN(CC)c1ccc(NC(=O)COCc2cc(-c3ccc4c(c3)OCO4)on2)c(C)c1, CCOc1ccccc1NC(=O)c1ccc(F)c(S(=O)(=O)N2CCN(c3ccc(F)cc3)CC2)c1, CCCCN(CC)C(=O)C1CCC(CNS(=O)(=O)c2cccc3nsnc23)CC1 (centres undefined), CCOc1ccc(C(=O)Nc2ccc(-n3nncc3-c3ccc(OC)cc3)cc2)cc1, COc1cc(OC)c(OC)cc1/C=C/c1nc2cc3ccccc3cc2c(=O)n1-c1ccc(F)c(Cl)c1, CCc1ccc(NC(=O)c2ccc(F)c(S(=O)(=O)N3CCN(c4cc(C)ccc4C)CC3)c2)cc1, CSc1ccc(CCNC(=O)C2CCCN(S(=O)(=O)N(C)c3ccc(F)cc3)C2)cc1 (centres undefined), Cc1ccc(Cl)cc1-n1ncc2c(Nc3cccc(C)c3C)ncnc21, Cc1cccc(N2CCN(C(=O)c3ccc4c(c3)CCN4S(=O)(=O)c3ccccc3)CC2)c1C, Cc1ccccc1CN1CCc2nc(N3CCN(c4ccccn4)CC3)ncc2C1, COc1ccc(NC(=O)Cn2c(SCc3ccc(F)cc3)nc3cccnc32)cc1OC, COC[C@H](NC(=O)c1cnc(C)s1)C(=O)N[C@@H](COC)C(=O)N[C@@H](Cc1ccccc1)C(=O)[C@@]1(C)CO1, Cc1ccccc1Nc1c(-c2cccnc2)nc2cccc(C)n12, Cc1ccc(Cl)cc1N1CCN(C(=O)Cn2cnc3nc4c(cc3c2=O)CCCC4)CC1, COc1ccc(NS(=O)(=O)c2ccc(N3CCCCS3(=O)=O)cc2)cc1Cl, Cc1ccc(C)c(NC(=O)Cn2c(-c3nonc3N)nc3ccccc32)c1, COc1ccc(CNC(=O)c2c(Nc3ccccc3C)sc(C(=O)c3ccccc3)c2N)cc1, Cc1cccc(NC(c2cccc(Cl)c2)c2ccc3cccnc3c2O)n1 (centres undefined), CCOCCCNC(=O)c1c[nH]c2ccc(S(=O)(=O)N(C)c3ccc(Cl)cc3F)cc2c1=O, Cc1cccc(NC(=O)c2ccc(F)c(S(=O)(=O)N(C)C3CCCCC3)c2)c1, Cn1cnc(S(=O)(=O)N2CCC(C(=O)Nc3ccc(OC(F)(F)F)cc3)CC2)c1, Cc1cc(C)cc(OCCn2c(C3CC(=O)N(c4ccccc4Cl)C3)nc3ccccc32)c1 (centres undefined), O=C(Nc1ccc(F)cc1F)N1CCN(c2ccc(Cl)c(Cl)c2)CC1, CCN(C(=O)C1CCC(CNS(=O)(=O)c2cccc3nsnc23)CC1)c1ccccc1 (centres undefined), O=C(NCc1ccc(F)cc1)c1ccc(CS(=O)(=O)c2ccc(Cl)cc2)o1, CCC(=O)N1CCCc2cc(S(=O)(=O)N3CCC(C(=O)Nc4ccc(F)c(F)c4)CC3)ccc21, Cc1ccc(CN(C(=O)COc2cccc(Cl)c2)c2ccccn2)o1, CC(C)OCc1cc(CN2CCN(c3cccc(C(F)(F)F)c3)CC2)c(O)c2ncccc12, Cc1nc2sccn2c(=O)c1S(=O)(=O)Nc1ccc(N2CCOCC2)c(Cl)c1

— PubChem BioAssay AID1508622 (National Center for Advancing Translational Sciences (NCATS), 2021)
